Test results taken from PubChem BioAssay (EPA / NIEHS).
The source made the active and inactive calls. Rule for the calls: active = hit-call score of the fitted dose curve at least 0.9, where 1 is the maximum; inactive = score below 0.9.

Tests used:
[1] = target: Transcription factor E2F1 (Homo sapiens) (UniProt Q01094); test: ATG_E2F_CIS: Attagene CIS-FACTORIAL HepG2 Assay for human E2F Transcription Factor 1 (AID 2282935); conditions: HepG2 Attagene cis-reporter, E2F reporter RNA transcripts; actives raise or lower the signal
Sequence of Transcription factor E2F1 (Homo sapiens) (Q01094 whole entry, looked up): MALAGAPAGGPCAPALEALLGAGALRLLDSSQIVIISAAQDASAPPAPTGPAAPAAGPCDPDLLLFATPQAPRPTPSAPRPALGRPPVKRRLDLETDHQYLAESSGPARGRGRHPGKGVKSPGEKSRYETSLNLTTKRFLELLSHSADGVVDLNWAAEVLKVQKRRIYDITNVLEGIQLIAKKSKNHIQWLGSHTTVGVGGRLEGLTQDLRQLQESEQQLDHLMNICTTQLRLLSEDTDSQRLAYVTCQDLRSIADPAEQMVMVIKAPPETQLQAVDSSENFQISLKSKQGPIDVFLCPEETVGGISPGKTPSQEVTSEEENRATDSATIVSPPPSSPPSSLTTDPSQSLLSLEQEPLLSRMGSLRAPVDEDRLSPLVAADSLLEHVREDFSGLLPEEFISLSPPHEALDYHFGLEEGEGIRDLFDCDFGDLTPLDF
How it was run: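 Measures reporter transcript levels via RT-PCR with capillary electrophoresis detection in HepG2 cells harboring cis-regulated reporter units; 24 h post-dose; bidirectional curve fitting with DMSO as baseline.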

[2] = ATG_E_Box_CIS: Attagene CIS-FACTORIAL HepG2 Assay for human Enhancer Box (E-box) (AID 2282936); conditions: HepG2 E-box cis-reporter transcription, actives raise or lower the signal
How it was run: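 First, HepG2 cells receive multiple cis-regulated reporter constructs by transient transfection. Next, chemicals are applied for 24 h. Finally, reporter mRNA is quantified via RT-PCR and capillary electrophoresis, with DMSO as baseline.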

[3] = ATG_M_61_CIS: Attagene CIS-FACTORIAL HepG2 Assay for M61 Transcription Factor (Internal Marker) (AID 2282937); conditions: HepG2 Attagene CIS-FACTORIAL M61 internal marker reporter; actives raise or lower the signal
How it was run: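 Human liver HepG2, transient MRTU transfection (cis promoter elements), 24 h compound. Total RNA → oligo(dT) RT → PCR → FAM label → HpaI → CE. Internal background marker; bidirectional fitting, DMSO = baseline.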

[4] = ATG_EGR_CIS: Attagene CIS-FACTORIAL HepG2 Assay for human Early Growth Response 1 (EGR1) (AID 2282938); conditions: HepG2 Attagene CIS-FACTORIAL EGR reporter mRNA; actives raise or lower the signal
How it was run: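 Transient transfection of human HepG2 with multiple cis-regulated reporter units, chemical exposure 24 h, total RNA isolated. Reverse transcription, PCR, fluorescent labelling and capillary electrophoresis quantify reporter transcripts; activity fitted bidirectionally against DMSO.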

[5] = ATG_M_19_CIS: Attagene CIS-FACTORIAL HepG2 Assay for M19 Transcription Factor (Internal Marker) (AID 2282939); conditions: HepG2 Attagene CIS-FACTORIAL M19 internal marker reporter; actives raise or lower the signal
How it was run: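 Internal marker readout, fitted in both directions against DMSO, from HepG2 cells carrying transfected cis-element reporter constructs; RT-PCR and capillary electrophoresis of reporter mRNA after 24 h exposure.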

[6] = ATG_ERE_CIS: Attagene CIS-FACTORIAL HepG2 Assay for Estrogen Response Element (ERE) (AID 2282940); conditions: HepG2 ERE cis-reporter, Attagene RNA transcript; actives raise or lower the signal
How it was run: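 After 24 h compound treatment, RNA from transfected HepG2 cells was reverse-transcribed, reporter cDNA PCR-amplified, FAM-labelled, HpaI-cut and resolved by capillary electrophoresis. ERE-driven cis reporter transcripts reflect endogenous factors; gain or loss scored against DMSO.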

[7] = ATG_Ets_CIS: Attagene CIS-FACTORIAL HepG2 Assay for human Erythroblast Transformation Specific (ETS) (AID 2282941); conditions: HepG2 ETS cis-reporter transcription, actives raise or lower the signal
How it was run: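 HepG2 cells transiently transfected with cis-promoter reporter transcription units were dosed for 24 h; reporter mRNA was measured by RT-PCR, 6-FAM primer extension, HpaI digestion and capillary electrophoresis, with bidirectional fitting against DMSO baseline.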

[8] = target: Hepatocyte nuclear factor 3-beta (Homo sapiens) (UniProt Q9Y261); test: ATG_FoxA2_CIS: Attagene CIS-FACTORIAL HepG2 Assay for human Forkhead box A2 (FOXA2) (AID 2282942); conditions: HepG2 cis-reporter transcription factor activity, 24 h; actives raise or lower the signal
Sequence of Hepatocyte nuclear factor 3-beta (Homo sapiens) (Q9Y261 whole entry, looked up): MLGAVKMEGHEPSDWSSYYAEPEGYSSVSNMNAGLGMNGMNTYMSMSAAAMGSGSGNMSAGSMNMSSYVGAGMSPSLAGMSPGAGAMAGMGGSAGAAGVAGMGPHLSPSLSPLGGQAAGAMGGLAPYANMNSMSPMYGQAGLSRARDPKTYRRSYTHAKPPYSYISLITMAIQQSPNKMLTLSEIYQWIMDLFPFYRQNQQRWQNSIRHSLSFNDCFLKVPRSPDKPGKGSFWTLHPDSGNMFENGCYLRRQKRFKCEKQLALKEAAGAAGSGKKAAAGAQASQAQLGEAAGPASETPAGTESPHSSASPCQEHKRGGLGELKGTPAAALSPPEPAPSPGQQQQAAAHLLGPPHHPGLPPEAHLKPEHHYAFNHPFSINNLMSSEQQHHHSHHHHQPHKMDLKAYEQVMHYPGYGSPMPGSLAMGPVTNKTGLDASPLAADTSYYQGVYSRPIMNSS
How it was run: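 Transient MRTU transfection of HepG2 liver cells; 24 h treatment; total RNA → oligo(dT) RT → PCR → FAM primer extension → HpaI cut → CE. Bidirectional fit vs DMSO.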

[9] = ATG_FoxO_CIS: Attagene CIS-FACTORIAL HepG2 Assay for human Forkhead box O (FoxO) (AID 2282943); conditions: HepG2 Attagene cis-reporter, FoxO element, mRNA; actives raise or lower the signal
How it was run: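 Transfected HepG2 reporter cells exposed to test chemical for 24 h; reporter RNA measured by reverse transcription, PCR and fluorescent capillary electrophoresis; curves fitted for increases and decreases against DMSO.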

[10] = ATG_GATA_CIS: Attagene CIS-FACTORIAL HepG2 Assay for human GATA Binding Protein (AID 2282944); conditions: HepG2 GATA cis-element reporter, Attagene multiplex mRNA; actives raise or lower the signal
How it was run: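 Reporter transcripts from a GATA cis-regulated unit, among multiplexed reporters in transfected HepG2 cells, were measured by RT-PCR with capillary electrophoresis after 24 h dosing. Induction or loss scored relative to DMSO.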

[11] = ATG_GLI_CIS: Attagene CIS-FACTORIAL HepG2 Assay for human Zinc Finger Protein GLI1 (AID 2282945); conditions: HepG2, Attagene cis-factorial reporter mRNA, GLI element; actives raise or lower the signal
How it was run: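 Transiently transfected HepG2 cells report endogenous transcription factor activity via cis-element-driven reporter units. After 24 h compound exposure, reporter mRNA was measured by RT-PCR with capillary electrophoresis; bidirectional fitting against DMSO baseline.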

[12] = target: Bile acid receptor (Homo sapiens) (UniProt Q96RI1); test: ATG_IR1_CIS: Attagene CIS-FACTORIAL HepG2 Assay for human Nuclear Receptor Subfamily 1 Group H Member 4 (NR1H4), IR1 submotif (AID 2282946); conditions: IR1 reporter transcription, actives raise or lower the signal
Sequence of Bile acid receptor (Homo sapiens) (Q96RI1 whole entry, looked up): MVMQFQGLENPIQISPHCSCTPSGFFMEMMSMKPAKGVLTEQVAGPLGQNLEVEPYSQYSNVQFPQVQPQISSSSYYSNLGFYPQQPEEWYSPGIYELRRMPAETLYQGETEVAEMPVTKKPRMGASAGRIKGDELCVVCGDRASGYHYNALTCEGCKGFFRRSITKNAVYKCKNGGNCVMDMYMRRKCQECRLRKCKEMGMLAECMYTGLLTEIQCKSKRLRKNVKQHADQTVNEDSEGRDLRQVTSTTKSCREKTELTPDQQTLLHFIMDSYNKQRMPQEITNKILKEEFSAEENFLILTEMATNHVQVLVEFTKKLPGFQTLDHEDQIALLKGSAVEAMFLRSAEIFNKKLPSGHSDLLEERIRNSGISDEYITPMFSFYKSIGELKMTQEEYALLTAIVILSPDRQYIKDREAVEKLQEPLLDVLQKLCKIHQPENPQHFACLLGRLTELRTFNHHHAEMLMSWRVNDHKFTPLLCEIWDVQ
How it was run: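 HepG2 cells transiently transfected with multiple cis-promoter-driven reporter units to measure endogenous transcription factor activity; 24 h exposure. Reporter mRNA read by RT-PCR, FAM labelling, HpaI digestion and capillary electrophoresis. Bidirectional fit versus DMSO.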

[13] = ATG_GRE_CIS: Attagene CIS-FACTORIAL HepG2 Assay for human Glucocorticoid Response Elements (GRE) (AID 2282947); conditions: HepG2 GRE cis-reporter, Attagene multiplex mRNA; actives raise or lower the signal
How it was run: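 Endogenous transcription factor activity is read through cis-element reporter constructs transiently transfected into HepG2 cells. After 24 h treatment, labelled RT-PCR products are resolved by capillary electrophoresis; DMSO sets baseline for bidirectional curve fitting.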

[14] = ATG_ISRE_CIS: Attagene CIS-FACTORIAL HepG2 Assay for human Interferon Regulatory Factor 1 (IRF1) binding to an Interferon-Stimulated Response Element (ISRE) (AID 2282948); conditions: HepG2 ISRE cis-reporter (Attagene), mRNA transcription readout; actives raise or lower the signal
How it was run: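 HepG2 cells transiently transfected with multiplexed cis-promoter reporter units; after 24 h compound exposure, reporter mRNA quantified by RT-PCR, FAM labelling, HpaI digestion and capillary electrophoresis. Bidirectional fit versus DMSO baseline.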

[15] = ATG_M_32_CIS: Attagene CIS-FACTORIAL HepG2 Assay for M32 Transcription Factor (Internal Marker) (AID 2282949); conditions: HepG2 Attagene cis-factorial M32 reporter, mRNA; actives raise or lower the signal;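 note: background control marker of the multiplexed CIS panel rather than a real target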
How it was run: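 Internal background marker read-out: RT-PCR/capillary electrophoresis fluorescence of reporter transcripts from transiently transfected HepG2 cells after 24 h chemical exposure. Activity fitted bidirectionally relative to DMSO negative control.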

[16] = ATG_M_06_CIS: Attagene CIS-FACTORIAL HepG2 Assay for M06 Transcription Factor (Internal Marker) (AID 2282950); conditions: HepG2 Attagene CIS-FACTORIAL M06 internal marker reporter; actives raise or lower the signal
How it was run: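 Serves as a background control readout. Transfected HepG2 exposed to compounds for 24 h, then reporter transcripts quantified by fluorescent RT-PCR and capillary electrophoresis. Both directions fitted against DMSO baseline.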

[17] = target: Hypoxia-inducible factor 1-alpha (Homo sapiens) (UniProt Q16665); test: ATG_HIF1a_CIS: Attagene CIS-FACTORIAL HepG2 Assay for human Hypoxia Inducible Factor 1 (HIF1A) (AID 2282951); conditions: HepG2 Attagene cis-factorial HIF1a reporter transcription; actives raise or lower the signal
Sequence of Hypoxia-inducible factor 1-alpha (Homo sapiens) (Q16665 whole entry, looked up, the tested form may be a part): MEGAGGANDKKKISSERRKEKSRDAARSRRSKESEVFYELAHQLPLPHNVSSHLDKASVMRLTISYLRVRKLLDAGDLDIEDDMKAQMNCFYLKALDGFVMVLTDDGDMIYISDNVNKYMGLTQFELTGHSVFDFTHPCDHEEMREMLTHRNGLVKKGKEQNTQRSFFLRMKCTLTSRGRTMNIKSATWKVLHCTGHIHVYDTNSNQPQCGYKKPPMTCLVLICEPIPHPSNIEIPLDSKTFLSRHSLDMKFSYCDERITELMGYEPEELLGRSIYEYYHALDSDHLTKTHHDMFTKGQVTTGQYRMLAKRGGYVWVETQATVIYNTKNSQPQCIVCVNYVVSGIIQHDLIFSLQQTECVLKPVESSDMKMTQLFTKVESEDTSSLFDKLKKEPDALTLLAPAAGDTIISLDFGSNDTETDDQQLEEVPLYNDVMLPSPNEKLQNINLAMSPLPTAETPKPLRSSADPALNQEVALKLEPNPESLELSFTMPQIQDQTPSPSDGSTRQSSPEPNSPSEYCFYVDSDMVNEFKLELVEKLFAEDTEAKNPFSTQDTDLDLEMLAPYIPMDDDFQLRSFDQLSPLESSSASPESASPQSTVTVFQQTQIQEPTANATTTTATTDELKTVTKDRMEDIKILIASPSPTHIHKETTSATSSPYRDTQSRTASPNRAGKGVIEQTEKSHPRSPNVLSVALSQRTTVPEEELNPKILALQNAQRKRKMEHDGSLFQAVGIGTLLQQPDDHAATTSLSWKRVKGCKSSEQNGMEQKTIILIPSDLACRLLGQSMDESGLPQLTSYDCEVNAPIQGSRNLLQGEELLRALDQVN
How it was run: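 Transient MRTU transfection of human HepG2 liver cells, 24 h compound treatment, then total RNA isolation, oligo(dT) reverse transcription, PCR amplification, fluorescent labelling and capillary electrophoresis of reporter fragments. Gain or loss relative to DMSO.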

[18] = target: Hepatocyte nuclear factor 6 (Homo sapiens) (UniProt Q9UBC0); test: ATG_HNF6_CIS: Attagene CIS-FACTORIAL HepG2 Assay for human Hepatocyte Nuclear Factor 6 (HNF6) (AID 2282952); conditions: HepG2 Attagene cis-factorial HNF6 reporter transcription; actives raise or lower the signal
Sequence of Hepatocyte nuclear factor 6 (Homo sapiens) (Q9UBC0 whole entry, looked up): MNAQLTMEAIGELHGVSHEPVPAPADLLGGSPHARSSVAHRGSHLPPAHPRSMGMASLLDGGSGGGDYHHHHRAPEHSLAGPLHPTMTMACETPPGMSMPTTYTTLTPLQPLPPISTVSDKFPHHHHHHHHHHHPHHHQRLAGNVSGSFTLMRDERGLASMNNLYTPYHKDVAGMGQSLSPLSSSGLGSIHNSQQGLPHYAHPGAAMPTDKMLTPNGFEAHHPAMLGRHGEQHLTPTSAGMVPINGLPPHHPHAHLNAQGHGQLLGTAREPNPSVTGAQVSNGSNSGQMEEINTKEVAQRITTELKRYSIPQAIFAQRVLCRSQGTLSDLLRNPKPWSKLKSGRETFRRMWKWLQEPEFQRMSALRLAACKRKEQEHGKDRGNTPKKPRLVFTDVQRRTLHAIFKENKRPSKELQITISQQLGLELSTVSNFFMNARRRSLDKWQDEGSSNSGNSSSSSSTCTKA
How it was run: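 HepG2 cells transiently transfected with cis-element-driven multiple reporter transcription units, dosed 24 h; reporter mRNA quantified by RT-PCR, FAM primer extension, HpaI digestion and capillary electrophoresis; bidirectional fit versus DMSO baseline.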

[19] = target: Heat shock factor protein 1 (Homo sapiens) (UniProt Q00613); test: ATG_HSE_CIS: Attagene CIS-FACTORIAL HepG2 Assay for human Heat Shock Transcription Factor 1 (HSE) (AID 2282953); conditions: HepG2 HSE cis-reporter, Attagene RNA transcription; actives raise or lower the signal
Sequence of Heat shock factor protein 1 (Homo sapiens) (Q00613 whole entry, looked up): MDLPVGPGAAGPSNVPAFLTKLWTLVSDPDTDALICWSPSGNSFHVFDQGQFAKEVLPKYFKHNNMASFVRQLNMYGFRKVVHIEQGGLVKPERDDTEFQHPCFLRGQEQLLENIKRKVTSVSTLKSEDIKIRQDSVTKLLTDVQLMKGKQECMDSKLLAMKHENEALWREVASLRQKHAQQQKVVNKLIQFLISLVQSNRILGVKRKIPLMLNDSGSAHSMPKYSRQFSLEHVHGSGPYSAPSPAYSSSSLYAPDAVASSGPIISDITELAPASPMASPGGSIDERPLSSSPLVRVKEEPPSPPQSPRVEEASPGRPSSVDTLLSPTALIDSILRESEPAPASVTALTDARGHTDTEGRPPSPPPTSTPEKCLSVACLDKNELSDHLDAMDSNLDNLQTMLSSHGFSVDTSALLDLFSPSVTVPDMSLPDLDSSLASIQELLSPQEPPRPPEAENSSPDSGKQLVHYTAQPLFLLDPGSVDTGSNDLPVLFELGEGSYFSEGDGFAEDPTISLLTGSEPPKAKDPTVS
How it was run: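 Endogenous transcription factor activity in transiently transfected HepG2, read as reporter mRNA by RT-PCR with fluorescent capillary electrophoresis after 24 h. Gain or loss of signal fitted versus DMSO baseline.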

[20] = ATG_MRE_CIS: Attagene CIS-FACTORIAL HepG2 Assay for human Metal Responsive Element (MRE) (AID 2282954); conditions: HepG2 MRE cis-reporter transcription, Attagene multiplex; actives raise or lower the signal
How it was run: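 Fluorescent reporter fragments separated by capillary electrophoresis give mRNA induction for the MRE unit after 24 h treatment of transfected HepG2 cells. Endogenous transcription-factor activity is read; DMSO serves as negative control and baseline.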

Measured: AC50

O=C(OCc1ccccc1)c1ccc(O)cc1
active: [2] 171 µM | [4] 93.4 µM | [6] 8.77 µM | [11] 167 µM | [14] 187 µM | [17] 113 µM | [19] 168 µM | [20] 125 µM
inactive: all other assays above

CC1CCC(=O)C1=O (stereo unspecified)
inactive: all assays above

CCCCCCCCCCCCCCCCCCOS(=O)(=O)O
active: [3] 54.7 µM | [5] 52.5 µM | [6] 26.8 µM | [8] 56.7 µM | [12] 33.4 µM | [15] 53 µM | [16] 54.7 µM | [18] 19.5 µM | [19] 54 µM | [20] 23.2 µM
inactive: all other assays above

CCOC(=O)C1=NOC(c2ccccc2)(c2ccccc2)C1
active: [17] 160 µM | [19] 143 µM
inactive: all other assays above

O=S(=O)(O)c1ccc(Nc2nc(Nc3ccc(C=Cc4ccc(Nc5nc(Nc6ccc(S(=O)(=O)O)cc6)nc(N(CCO)CCO)n5)cc4S(=O)(=O)O)c(S(=O)(=O)O)c3)nc(N(CCO)CCO)n2)cc1
not listed: [18]
inactive: all other assays above

CC(C)(C)NC(=O)[C@H]1CC[C@H]2[C@@H]3CC[C@H]4NC(=O)C=C[C@]4(C)[C@H]3CC[C@]12C
active: [20] 68.3 µM
not listed: [17] | [19]
inactive: all other assays above

CCOC(=O)[C@H](O)[C@@H](O)C(=O)OCC
not listed: [19]
inactive: all other assays above

COc1ccc(C(=O)c2ccccc2)c(O)c1
active: [4] 85.1 µM | [6] 5.69 µM | [12] 151 µM | [20] 130 µM
not listed: [19]
inactive: all other assays above

COC(=O)CC(C)CCC=C(C)C (stereo unspecified)
inactive: all assays above

CCc1cccc(CC)c1
inactive: all assays above

N#Cc1ccc(C(c2ccc(C#N)cc2)n2cncn2)cc1
inactive: all assays above

O=C(Nc1ccccc1)c1cc(Cl)ccc1O
active: [4] 6.36 µM | [7] 19.8 µM | [9] 100 µM | [19] 2.93 µM
not listed: [20]
inactive: all other assays above

CCCCC(=O)O
not listed: [20]
inactive: all other assays above

COC(C=C(C)CCC=C(C)C)OC
not listed: [18]
inactive: all other assays above

CC=CC(=O)OCC(C)C
not listed: [20]
inactive: all other assays above
